Results taken from PubChem BioAssay (NCI).
Compounds without any hit were thinned out: in the full panel of roughly 83,000, 20% have a hit.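 The endpoint reported here, percent growth, reads 100 for growth as untreated, 0 for no net growth and -100 for all cells dead.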 Values without a mark were called inactive. Calls of active or inactive are those of the source. How the source made its calls: active means growth percent below 10; inactive means the rest.

Key:
Assay in all cases: NCI-60 one-dose screen, 48 h (100 = growth as untreated, 0 = no growth, -100 = all killed)
Details in all cases: 10 µM
SK-MEL-2 melanoma = test system: SK-MEL-2 melanoma
EKVX NSCLC = test system: EKVX NSCLC
SN12C renal = test system: SN12C renal
TK-10 renal = test system: TK-10 renal
ACHN renal = test system: ACHN renal
CAKI-1 renal = test system: CAKI-1 renal
A498 renal = test system: A498 renal
CCRF-CEM leukemia = test system: CCRF-CEM leukemia
MOLT-4 leukemia = test system: MOLT-4 leukemia

| Structure (SMILES) | growth (SK-MEL-2 melanoma) | growth (EKVX NSCLC) | growth (SN12C renal) | growth (TK-10 renal) | growth (ACHN renal) | growth (CAKI-1 renal) | growth (A498 renal) | growth (CCRF-CEM leukemia) | growth (MOLT-4 leukemia) |
| --- | --- | --- | --- | --- | --- | --- | --- | --- | --- |
| O=C(c1ccccc1)N(C(=O)c1ccccc1)N1CCCC1 | 95.6% | 103% | 100% | 101% | 96.3% | 91.1% | 106% | 94.8% | 99.3% |
| O=C(CSc1nccc(Nc2cccc3ccccc23)n1)c1ccc(Cl)cc1 | 102% | 76.9% | 82.6% | 112% | 91.7% | 60.3% | 105% | 83.1% | 88.1% |
| COc1cccc(CNc2cccc3cn[nH]c23)c1O | 103% | 79.9% | 91% | 92.4% | 98.7% | 85.9% | – | 101% | 98% |
| O=C(O)c1ccc(-n2cc(CNc3ccc(Cl)cc3)c(-c3ccccc3)n2)cc1 | 78.5% | 78.1% | 94.9% | 91.7% | 79.5% | 88.8% | 91.4% | – | 82.4% |
| O=C(O)c1cn(C2CC2)c2cc(N3CCN(C(=O)c4cc(-c5ccc(Cl)cc5)nc5ccccc45)CC3)c(F)cc2c1=O | 101% | 85.5% | 90.9% | 113% | 87.3% | 60.2% | 74.2% | – | 82.1% |
| O=C1CCn2c1c(O)c1ccccc1c2=O | 126% | 94% | 108% | 107% | 111% | 86.3% | – | 99.6% | – |
| O=C(O)Cc1ccc(O)c(O)c1 | 109% | 89.4% | 99.4% | 112% | 108% | 99.5% | – | -24.1% (active) | 98.6% |
| CCn1c2ccc(O)cc2c2c(C)c3c[n+](C)ccc3c(C)c21 | 40.9% | 73.7% | -32.6% (active) | 45.6% | 60.6% | 85.2% | – | – | 17.8% |
| Fc1ccc(C(c2ccc(F)cc2)C(Cl)Cl)cc1 | 97.1% | 101% | 108% | 110% | 102% | 96.8% | – | 93.7% | 94.2% |
| COc1cc2c(cc1NC(=O)C(F)(F)F)-c1ccc(NC(=O)C(F)(F)F)cc1C2 | 105% | 104% | 86.8% | 94.8% | 62.9% | 96.9% | 97.7% | 97.6% | 105% |
| CC(C)C1=C(O)C2=C(C(=O)C1=O)[C@@]1(C)CCCC(C)(C)[C@@H]1CC2 | 97.7% | 67.1% | 81% | 81.5% | 59.6% | 15% | – | 41.5% | 44.2% |
| COc1cc(C(=O)N2CCN(c3cc4c(cc3F)c(=O)c(C(=O)NO)cn4C3CC3)CC2)cc(OC)c1OC | 90.2% | 89.5% | 108% | 87.4% | 101% | 94.4% | 91.4% | – | 103% |
| O=C(CC(CC(=O)c1ccccc1)c1ccccc1O)c1ccccc1 | 91.3% | 95% | 96.2% | 98.6% | 99.3% | – | 97.5% | 98.6% | 105% |
| CCOC(=O)C1=CSC2=NC3=C(CCC/C3=C\c3cc(OC)c(OC)c(OC)c3)C(c3cc(OC)c(OC)c(OC)c3)N12 (configuration not stated) | 106% | 95.1% | 54.4% | 84.7% | 45.9% | 66.3% | 78.4% | 16.8% | 52.7% |
| NS(=O)(=O)Oc1ccc(-c2ccc3sccc3c2)cc1 | 105% | 13.3% | 94.3% | 94% | 94.1% | 83.6% | 99.8% | 108% | 97.4% |
| COc1cccc(-c2nc3sccn3c2-c2cccc(S(C)(=O)=O)c2)c1 | 115% | 78.4% | 99.1% | 102% | 96.2% | 82.2% | 106% | 98.2% | 104% |

| Structure (SMILES) | growth (SK-MEL-2 melanoma) | growth (EKVX NSCLC) | growth (SN12C renal) | growth (TK-10 renal) | growth (ACHN renal) | growth (CAKI-1 renal) | growth (A498 renal) | growth (CCRF-CEM leukemia) | growth (MOLT-4 leukemia) |
| --- | --- | --- | --- | --- | --- | --- | --- | --- | --- |
| CC[N+](CC)=c1ccc2nc3c(cc(NCc4ccccc4)c4ccccc43)oc-2c1 | -80.1% (active) | -96.7% (active) | -85.9% (active) | -10.6% (active) | -77.9% (active) | -70.8% (active) | 44.8% | 19% | 2.86% (active) |
| NNC(=O)Oc1c(Cl)cc(Cl)cc1[N+](=O)[O-] | 103% | 105% | 111% | 94.1% | 106% | – | 118% | 100% | 97.6% |
| CC(=O)N[C@H](C(=O)N[C@@H](CCCNC(=N)N)C(=O)N[C@@H](CCCCN)C(=O)N[C@@H](CCCNC(=N)N)C(=O)N[C@]1(C)CCC/C=C\CCC[C@@](C)(C(=O)N[C@@H](CC(C)C)C(=O)N[C@@H](CC(C)C)C(=O)N[C@@H](CCC(N)=O)C(=O)N[C@@H](CCC(=O)O)C(=O)N[C@@H](CCCNC(=N)N)C(=O)N[C@@H](CCC(=O)O)C(=O)N[C@@H](CC(C)C)C(=O)N[C@H](C(=O)N[C@@H](CCC(=O)O)C(N)=O)C(C)C)NC(=O)[C@H](CCCNC(=N)N)NC(=O)[C@H](CC(C)C)NC1=O)C(C)C | 101% | 101% | 103% | 96.2% | 109% | 98.9% | 116% | – | 105% |
| CC(C)(C)c1ccc(S(=O)(=O)Oc2ccc(NC(=O)C3CCCCC3)cc2)cc1 | 31.6% | 23.8% | 60.2% | 57.8% | 25.7% | 58.3% | 90% | – | 33.5% |
| O=C1c2c(c(=O)[nH]c3ccccc23)CCN1Cc1ccccc1 | 127% | 92.4% | 97.4% | 119% | 91.8% | – | 110% | 100% | 105% |
| CNC(=O)c1cn(C2CC2)c2cc(N3CCN(C(=O)c4cc(OC)c(OC)c(OC)c4)CC3)c(F)cc2c1=O | 94.8% | 91.2% | 101% | 92.1% | 99.4% | 90.9% | 88.4% | – | 99.7% |
| O=C(NCCNC(=O)c1ccc(F)cc1)Nc1ccc(-n2cc(-c3ccncc3)c(-c3ccc(Cl)c(O)c3)n2)cc1 | -11.4% (active) | 11.8% | 31.5% | 12.3% | 9.32% (active) | – | -24.2% (active) | 7.35% (active) | 8.22% (active) |
| COc1ccc2c(c1)CC=C1[C@@H]2CC[C@]2(C)C(=O)/C(=N/O)C[C@@H]12 | 115% | 76.6% | 82.7% | 92.7% | 74.4% | 6.9% (active) | – | 33.1% | 63.3% |
| Cc1c(C(N)=O)sc2c1c(=O)n(Cc1ccccc1)c1nnc(-c3ccc(Br)cc3)n21 | 42.5% | 36.7% | 32.8% | 47.4% | 10.1% | – | 56% | – | – |
| O=c1c(Br)ccc(Br)cc1Br | -73.3% (active) | 99.1% | 4.44% (active) | -44.5% (active) | -79.1% (active) | – | 93% | -41.4% (active) | -36.8% (active) |
| Cc1cc(Br)nnc1Br | 123% | 114% | 109% | 124% | 108% | 101% | – | 97.8% | – |
| CC(=O)OC/C=C(/C)C[P+](c1ccccc1)(c1ccccc1)c1ccccc1 | 83.8% | 82.4% | 51.5% | 70.6% | 70% | – | 81.9% | 52.7% | – |
| CCCCN(CCCC)C(=O)[C@H](CC)[C@@H]1CC[C@@H](C)[C@@H]([C@H](C)[C@@H](O)[C@@H](C)C(=O)[C@H](CC)C2O[C@]3(C=CC(=O)[C@]4(CC[C@@](C)([C@H]5CC[C@](O)(CC)[C@H](C)O5)O4)O3)[C@H](C)C[C@@H]2C)O1 (some centres not stated) | 26.2% | 27.7% | 28.7% | 42.6% | 13.7% | 21.6% | 41% | – | 39.4% |
| CCCCCCCCCCCC[n+]1c(C)cc(N)c2ccccc21 | -52.1% (active) | 14.5% | 7.94% (active) | 7.85% (active) | 12% | 25.7% | – | 9.62% (active) | -24.1% (active) |
| O=C(O)c1cc([N+](=O)[O-])ccc1Oc1ccccc1 | 103% | 97.9% | 95.3% | 88.5% | 101% | – | 102% | 101% | – |
| COC(=O)CC[C@@H](C)[C@H]1CC[C@H]2[C@@H]3CC[C@@H]4C[C@H](O)CC[C@]4(C)[C@H]3C[C@H](O)[C@]12C | 87.7% | 103% | 97.8% | 92.7% | 99.1% | 89.8% | 119% | 86.3% | 76.4% |
